This note sets out measurements from PubChem BioAssay (NCI).

SMILES strings stand for the structures. The panel holds about 83,000 compounds, 20% with a hit somewhere; the sample as a whole holds those more often.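 A percent growth of 40 corresponds to 60% growth inhibition; 0 means no net growth; -100 means all cells died. Active threshold: below 10.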 Values without a mark were called inactive. Activity calls are given as the source filed them.

Test systems include NCI-H23 lung; NCI-H226 lung; NCI-H322M lung; HOP-62 NSCLC; NCI-H460 lung; HOP-92 NSCLC; NCI-H522 lung; A549/ATCC NSCLC; 786-0 renal; COLO 205 colon; DU-145 prostate; K-562 leukemia; MALME-3M melanoma; MDA-MB-231 breast; RXF 393 renal; SF-268 CNS; SF-295 CNS; SF-539 CNS; UACC-257 melanoma; M14 melanoma.
Holding throughout (assay): NCI-60 one-dose screen, 48 h (100 = growth as untreated, 0 = no growth, -100 = all killed)
Holding throughout (details): 10 µM unless noted

As for `CCOC(=O)c1c(C)nc2c(c1N)C(=O)C(=O)N2Cc1ccc(OC)cc1`, the growth with NCI-H23 lung is 59.6%; with NCI-H226 lung, 90.8%; with NCI-H322M lung it was 99.5%; in the assay on HOP-62 NSCLC it was 40.1%; in the assay on NCI-H460 lung it was 101%; in the assay with HOP-92 NSCLC it was 39.6%. Moreover, the growth in the assay on NCI-H522 lung is 41.3%; in the assay on A549/ATCC NSCLC, 88%; in the assay with 786-0 renal it was 39.7%; in the assay on COLO 205 colon, 123%; with DU-145 prostate, 84.7%; with K-562 leukemia it was 28.8%. Moreover, the growth in the assay on MALME-3M melanoma was 58.7%; in the assay with MDA-MB-231 breast, 79.7%; with RXF 393 renal it was 87.9%; in the assay with SF-268 CNS, 64.7%; in the assay on SF-295 CNS it was 74.3%; in the assay with SF-539 CNS, 45.5%. Moreover, the growth with UACC-257 melanoma was 76.2%; with M14 melanoma, 68.8%.

As for `COc1cc2c(c(OC)c1OC)C(=O)CC(c1cccc(C(=O)Nc3ccccc3Br)c1)O2` (stereo not given), the growth with NCI-H23 lung was 102%; in the assay with NCI-H226 lung, 86%; with NCI-H322M lung, 98.1%; in the assay on HOP-62 NSCLC, 97.1%; in the assay with NCI-H460 lung it was 110%; in the assay with HOP-92 NSCLC, 68.4%. The growth with NCI-H522 lung is 69.9%; in the assay on A549/ATCC NSCLC, 97.8%; in the assay with 786-0 renal, 88%; with COLO 205 colon, 95.4%; with DU-145 prostate, 83.7%; with K-562 leukemia, 74.1%. Further, the growth with MALME-3M melanoma is 99.6%; in the assay on MDA-MB-231 breast, 91.1%; with RXF 393 renal it was 110%; in the assay on SF-268 CNS, 73.8%; with SF-295 CNS, 98.1%; in the assay with SF-539 CNS, 90.4%. The values for the growth with UACC-257 melanoma and with M14 melanoma were 92.7% and 91.1%, respectively.

As to `N=C(N)c1ccc(-c2ccc(-c3cc(Cl)cc(Cl)c3)s2)s1`, the growth in the assay with NCI-H23 lung is -49.5% (active); with NCI-H226 lung, 90.8%; in the assay with NCI-H322M lung, -44.7% (active); in the assay with HOP-62 NSCLC it was -28.3% (active); in the assay on NCI-H460 lung, -33.9% (active); with HOP-92 NSCLC it was 50.2%. Also, the growth in the assay with NCI-H522 lung was -70.6% (active); in the assay on A549/ATCC NSCLC, -52.8% (active); in the assay on 786-0 renal it was -74.5% (active); in the assay on COLO 205 colon it was -75.4% (active); in the assay with DU-145 prostate, -72.2% (active); in the assay on K-562 leukemia, -52.5% (active). In addition, the growth in the assay on MALME-3M melanoma was -13.1% (active); with MDA-MB-231 breast, -55.1% (active); in the assay with RXF 393 renal it was -84.2% (active); in the assay with SF-268 CNS, -43.8% (active); with SF-295 CNS, -69.8% (active); with SF-539 CNS, -60.6% (active). Further, the growth was -46.3% (active) in the assay on UACC-257 melanoma and 1.55% (active) in the assay on M14 melanoma.

For the molecule `O=c1oc2ccccc2cc1-c1nn(-c2ccccc2)cc1-c1nn[nH]n1`, the growth in the assay on NCI-H23 lung is 101%; in the assay on NCI-H226 lung it was 92.8%; in the assay with NCI-H322M lung it was 100%; with HOP-62 NSCLC it was 90.8%; in the assay with NCI-H460 lung, 105%; in the assay with HOP-92 NSCLC, 92.2%. Besides, the growth was 94.6% in the assay with NCI-H522 lung; 97.7% in the assay with A549/ATCC NSCLC; 104% with 786-0 renal; 108% in the assay with COLO 205 colon; 113% in the assay with DU-145 prostate; 103% with K-562 leukemia. The growth was 90% in the assay with MALME-3M melanoma; 94.7% in the assay on MDA-MB-231 breast; 99.4% in the assay on RXF 393 renal; 103% in the assay on SF-268 CNS; 99.7% with SF-295 CNS; 97.4% in the assay with SF-539 CNS. For the same molecule, the growth was 100% in the assay with UACC-257 melanoma and 98.2% with M14 melanoma.

Take `CC(=O)O[C@H]1CC[C@]2(C)[C@H]3CC=C4[C@@H]5CC(C)(C)CC[C@]5(C(=O)N5CCN(CCC#N)CC5)CC[C@@]4(C)[C@]3(C)CC[C@H]2C1(C)C`: the growth with NCI-H23 lung is 45.3%; with NCI-H226 lung, 48.9%; in the assay with NCI-H322M lung, 53.3%; with HOP-62 NSCLC, 41.2%; with NCI-H460 lung it was -1.52% (active); in the assay on HOP-92 NSCLC it was 56.7%. In addition, the growth in the assay on NCI-H522 lung is 38.9%; in the assay with A549/ATCC NSCLC it was 25.6%; in the assay with 786-0 renal, 47.4%; with COLO 205 colon, 21.1%; in the assay with DU-145 prostate it was 57.8%; in the assay with K-562 leukemia, 10%. For the same molecule, the growth in the assay with MALME-3M melanoma is 26%; in the assay on MDA-MB-231 breast, 48.5%; in the assay on RXF 393 renal it was 74.3%; with SF-268 CNS, 51.8%; with SF-295 CNS, 65.5%; in the assay on SF-539 CNS, 16.7%. The growth in the assay on UACC-257 melanoma is 18.1%; with M14 melanoma it was 35.7%.

`CC1(C)CC[C@]23CC[C@]4(C)[C@H](CC[C@@H]5[C@@]6(C)CCNCC(C)(C)[C@@H]6CC[C@]54C)[C@H]2[C@H]1OC3`: the growth is 95.6% in the assay with NCI-H23 lung; 96.7% with NCI-H226 lung; 99.8% with NCI-H322M lung; 97% with HOP-62 NSCLC; 23.7% in the assay on NCI-H460 lung; 98.9% with HOP-92 NSCLC. Further, the growth in the assay with NCI-H522 lung is 90.1%; with A549/ATCC NSCLC it was 79.3%; in the assay on 786-0 renal, 101%; with COLO 205 colon, -21% (active); in the assay on DU-145 prostate, 98.5%; with K-562 leukemia it was 16.9%. Besides, the growth was 104% in the assay with MALME-3M melanoma; 96.6% in the assay on MDA-MB-231 breast; 101% in the assay with RXF 393 renal; 111% in the assay with SF-268 CNS; 108% with SF-295 CNS; 99.5% with SF-539 CNS. Moreover, the growth is 92.5% in the assay on UACC-257 melanoma and 92.8% in the assay on M14 melanoma.

Turning to `CC12OC(CC(O)C1O)n1c3ccccc3c3c4c(c5c6ccccc6n2c5c31)C(=O)N(CCN1CCCC1)C4=O` (stereo not given), the growth with NCI-H23 lung is 14.3%; with NCI-H226 lung, 2.49% (active); in the assay with NCI-H322M lung, 28.5%; with HOP-62 NSCLC, 2.4% (active); in the assay with NCI-H460 lung, -17.3% (active); with HOP-92 NSCLC it was 34.1%. Moreover, the growth with NCI-H522 lung is -0.973% (active); in the assay with A549/ATCC NSCLC, 1.98% (active); in the assay with 786-0 renal, 14.5%; with COLO 205 colon it was 14.4%; with DU-145 prostate, 3.68% (active); in the assay with K-562 leukemia it was 4.59% (active). The growth with MALME-3M melanoma was 13.2%; in the assay with MDA-MB-231 breast, 56.9%; in the assay on RXF 393 renal, 21.1%; in the assay with SF-268 CNS, 29%; in the assay on SF-295 CNS, 2.23% (active); in the assay with SF-539 CNS, 22.8%. Moreover, the growth is 24.5% in the assay with UACC-257 melanoma and 19% in the assay with M14 melanoma.
